Results filed as inconclusive are left out. Entries that show only a call come without a potency. Calls of active or inactive are those of the source. Unless noted, calls follow the shape of the dose curve; as a rule, active = well fitted inhibition curve with a large enough effect; inconclusive = small, poorly fitted or top-dose-only effect; inactive = flat fitted curve, though single readings scatter.
molecular target: T1, Tyrosine-protein phosphatase non-receptor type substrate 1 (Homo sapiens) + Leukocyte surface antigen CD47 (Homo sapiens) (UniProt P78324+Q08722); test: CD47-SIRPalpha protein protein interaction - HTRF assay qHTS validation (AID 1347058; active = well fitted curve in the direction sought with a large enough effect in the signal ratio, not every such curve was filed as active; the % refers to the signal ratio;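 also: recombinant soluble extracellular CD47 with His tag and biotinylated SIRPalpha domains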); conditions: TR-FRET HTRF CD47-His / biotin-SIRPalpha binding, ratio 665/615; series mostly up to 38.3 µM
Procedure, shortened: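 TR-FRET read (Ch1/Ch2 ratio) of soluble extracellular CD47 and Avi-biotinylated SIRPalpha domains in PBS pH 7.4 with 0.05% IGEPAL; 7-point compound titration. Sequential 30 min room-temperature steps; non-biotinylated SIRPalpha as control inhibitor.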

T1 sequence (P78324 whole entry, looked up, the tested form may be a part): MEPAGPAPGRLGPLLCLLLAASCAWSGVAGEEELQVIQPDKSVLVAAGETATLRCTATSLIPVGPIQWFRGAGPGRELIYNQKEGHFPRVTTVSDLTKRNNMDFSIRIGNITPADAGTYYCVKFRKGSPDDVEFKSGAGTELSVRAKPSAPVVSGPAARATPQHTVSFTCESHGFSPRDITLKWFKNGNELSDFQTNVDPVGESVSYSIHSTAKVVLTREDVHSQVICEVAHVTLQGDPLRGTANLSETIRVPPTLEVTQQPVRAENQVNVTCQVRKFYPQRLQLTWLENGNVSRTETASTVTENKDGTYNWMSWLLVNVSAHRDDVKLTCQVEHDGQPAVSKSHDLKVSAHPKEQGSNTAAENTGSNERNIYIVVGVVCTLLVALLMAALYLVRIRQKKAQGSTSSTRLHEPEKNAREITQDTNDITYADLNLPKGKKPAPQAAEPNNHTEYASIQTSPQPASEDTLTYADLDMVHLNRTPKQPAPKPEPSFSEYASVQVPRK
T1 sequence (Q08722 whole entry, looked up, the tested form may be a part): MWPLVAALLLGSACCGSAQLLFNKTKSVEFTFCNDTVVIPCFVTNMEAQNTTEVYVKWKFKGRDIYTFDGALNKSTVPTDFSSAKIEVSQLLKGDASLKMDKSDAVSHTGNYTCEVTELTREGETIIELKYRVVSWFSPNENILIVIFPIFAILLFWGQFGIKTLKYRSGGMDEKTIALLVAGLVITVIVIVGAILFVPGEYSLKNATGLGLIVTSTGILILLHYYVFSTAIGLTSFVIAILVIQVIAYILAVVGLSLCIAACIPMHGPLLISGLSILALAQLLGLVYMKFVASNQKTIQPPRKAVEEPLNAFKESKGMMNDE

Structure (SMILES) | outcome
NC[C@@H]1O[C@H](C23CC4CC(CC(C4)C2)C3)Cc2c1ccc(O)c2O | inactive
Fc1ccc(C(OCCCc2cnc[nH]2)c2ccc(F)cc2)cc1 | inactive
CCCCCCCCCCCCCCCC(=O)OC(CC(=O)O)C[N+](C)(C)C (configuration not stated) | inactive
CC(N)C(=O)OC(C)(C)Cc1ccc(Cl)cc1 (configuration not stated) | inactive
CN1CC(=O)N/C1=N/C(=O)Nc1cccc(Cl)c1 | inactive
CCC1C(=O)OCC1Cc1cncn1C (configuration not stated) | inactive
CSc1ccccc1N1CCN(CCCCCC(=O)NC2CCCc3ccccc32)CC1 (configuration not stated) | inactive

molecular target: T1, Tyrosine-protein phosphatase non-receptor type substrate 1 (Homo sapiens) + Leukocyte surface antigen CD47 (Homo sapiens); test: CD47-SIRPalpha protein protein interaction - Alpha assay qHTS validation (AID 1347059); conditions: AlphaScreen CD47-His/biotin-SIRPalpha binding, LOPAC; series mostly up to 38.3 µM;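 also: bead proximity luminescence from CD47 binding SIRPalpha after compound preincubation with SIRPalpha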
Procedure, shortened: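 Binding is measured by AlphaScreen proximity: Ni-NTA acceptor beads capture His-CD47, streptavidin donor beads capture biotin-SIRPalpha. Each of three additions (SIRPalpha with compound, CD47, beads) incubates 30 min at room temperature protected from light.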

Structure (SMILES) | Potency
O=S(=O)(c1cccc2c(I)cccc12)N1CCCNCC1 | inactive
NS(=O)(=O)c1ccc(-n2nc(C(F)(F)F)cc2-c2ccc(Cl)cc2)cc1 | inactive
O=C1NC(O)=NC1(c1ccccc1)c1ccccc1 | inactive
CC(C)NC[C@@H](O)c1ccc(O)c(O)c1 | inactive
O=C1C(SCCO)=C(SCCO)C(=O)c2ccccc21 | inactive
O=C(/C=C/c1ccc(O)cc1)c1ccc(O)cc1O | inactive
CCCCN(CC)c1nc(C)nc2c1c(C)cn2-c1c(C)cc(C)cc1C | inactive
CN(C)c1nc(N)c(C(=O)N=C(N)N)nc1Cl | inactive
COc1ccc(/C=C/c2nc(NCCCN(C)C)c3ccccc3n2)cc1 | inactive
O=Nc1ccc2oc(=O)ccc2c1 | inactive
Cc1cn([C@H]2CC(N=[N+]=[N-])[C@@H](CO)O2)c(=O)[nH]c1=O (some centres not stated) | inactive
CC(N)C(=O)OC(C)(C)Cc1ccc(Cl)cc1 (configuration not stated) | inactive
CCN(CC)CCCCNc1ncc2cc(-c3c(Cl)cccc3Cl)c(NC(=O)NC(C)(C)C)nc2n1 | inactive
CN1CCc2ccccc2Cc2[nH]c3ccccc3c2CC1 | inactive
COc1ccc(-c2cc(=O)c3c(O)c(OC)c(OC)cc3o2)cc1O | inactive
O=C(c1ccc(Cl)cc1)N1CCN(c2ccc([N+](=O)[O-])c3ncccc23)CC1 | inactive
O=C(O)c1cc([N+](=O)[O-])ccc1NCCCc1ccccc1 | inactive
CN1CC(=O)N/C1=N/C(=O)Nc1cccc(Cl)c1 | inactive

Structure (SMILES) | Potency
COc1cccc(OC)c1OCCNCC1COc2ccccc2O1 (configuration not stated) | inactive
O=C(Nc1ccncc1)c1cc([N+](=O)[O-])ccc1Cl | inactive
O=C1NC(=O)/C(=C/c2ccc3nccnc3c2)S1 | inactive
O=c1[nH]c2cc([N+](=O)[O-])c([N+](=O)[O-])cc2[nH]c1=O | inactive
N[C@H](CCCP(=O)(O)O)C(=O)O | inactive
Cn1ncc(S(=O)(=O)Cc2ccccc2)c(Br)c1=O | inactive
COc1ccc(/C=C2\COc3ccc(C)cc3C2=O)cc1O | inactive
NC(N)=NC(=O)c1nc(Cl)c(N2CCCCCC2)nc1N | inactive
CCC1C(=O)OCC1Cc1cncn1C (configuration not stated) | inactive
COc1ccc(NC(=O)/C=C/c2ccc(Cl)cc2)cc1 | inactive
OCC1O[C@H](O)C(Cl)C(O)C1O (some centres not stated) | inactive
O=C1/C(=C/c2ccsc2)CC/C1=C\c1cccs1 | inactive
COc1ccc(C(=O)/C(Cc2cc(OC)c(OC)c(OC)c2)=C(\C(=O)O)c2ccc3c(c2)OCO3)cc1 | inactive
O=C(NOCC1CC1)c1cc(Br)c(F)c(F)c1Nc1ccc(I)cc1Cl | inactive
O=[N+]([O-])c1ccc(CSc2ncnc3c2ncn3[C@@H]2O[C@H](CO)[C@@H](O)[C@H]2O)cc1 | inactive
O=c1cc(-c2ccccc2)oc2c(O)c(O)ccc12 | inactive
CCOC(=O)N1CCN(/[N+]([O-])=N/Oc2ccc([N+](=O)[O-])cc2[N+](=O)[O-])CC1 | inactive

From PubChem BioAssay (NCATS)
